Experimental data published in PubChem BioAssay.
The other results are listed elsewhere or left out. A number with no mark means an inactive call. The source made the active and inactive calls.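 How the source made its calls, unless noted: active means activation above the solvent-only control well mean plus 3 SD, set per plate batch (cut at about 110% in these data); inactive means the rest.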

Key:
[1] = STAT1 signaling activators, confirmation, cell-based, HTS, luciferase reporter (AID 1262;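 active means activation above a set limit carried over from the earlier primary STAT1 screen, cut at about 140% in these data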;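 further: simple ratio to median IFN-gamma plus DMSO wells so 0% means no light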); conditions: NIH 3T3 STAT1-luciferase reporter, IFN-gamma potentiation, luminescence; at 5.7 µM; hits give high values; 100% = IFN-gamma EC80 alone, no compound
[2] = NF-kB reporter activators, TNF-alpha stimulated, counter-screen for STAT1 activator project, cell-based, HEK293T, luciferase luminescence (AID 1306;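 active means activation above the mean of solvent-only control wells plus 3 SD, set per campaign, cut at about 130% in these data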;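 further: TNF-alpha given at a submaximal dose yielding about 80% of full reporter signal; values are well signal over median control so 100% means no change and 0% no light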); conditions: at 5.7 µM, hits give high values, 100% = TNF-alpha with vehicle only
[3] = target: Signal transducer and activator of transcription 3 (Homo sapiens) (UniProt P40763); assay: STAT3 reporter activation by STAT1 hits, confirmation, counter-screen for STAT1 activator project, U3A cells, luciferase, luminescence (AID 1316); conditions: IL-6, luminescence, at 5.7 µM, hits give high values, 100 = IL-6 alone, no compound effect, cells lack STAT1;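 further: 0% = no luminescence and 100% = median IL-6 plus DMSO wells; higher means more STAT3 reporter activation so hits are non-selective activators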
[4] = system: DAF-12 nuclear receptor (Heterodera glycines), GAL4-LBD fusion; assay: H. glycines DAF-12 receptor agonists, confirmation, cell-based, luminescence, HEK293, GAL4-LBD fusion (AID 743050;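 active means mean activation over triplicate wells above the hit cutoff derived from the earlier primary screen, cut at about 11% in these data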;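 further: 0% = DMSO low control and 100% = 2 mM sodium butyrate high control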); conditions: HEK293 GAL4-hgDAF12 luciferase reporter, agonist mode; at 6.8 µM; hits give high values; percent of butyrate response
[5] = target: Oxysterols receptor LXR-beta (Homo sapiens) (UniProt P55055); assay: LXR agonists, Gal4 luciferase reporter, confirmation, counter-screen for hgDAF-12 agonist project, cell-based, luminescence, HEK293, H. glycines campaign (AID 743051;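 active means mean activation of the triplicate above a set limit carried over from the primary screen, none filed active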); conditions: 24 h, at 6.8 µM, hits give high values
Oxysterols receptor LXR-beta (Homo sapiens), sequence (P55055 whole entry, looked up, the tested form may be a part): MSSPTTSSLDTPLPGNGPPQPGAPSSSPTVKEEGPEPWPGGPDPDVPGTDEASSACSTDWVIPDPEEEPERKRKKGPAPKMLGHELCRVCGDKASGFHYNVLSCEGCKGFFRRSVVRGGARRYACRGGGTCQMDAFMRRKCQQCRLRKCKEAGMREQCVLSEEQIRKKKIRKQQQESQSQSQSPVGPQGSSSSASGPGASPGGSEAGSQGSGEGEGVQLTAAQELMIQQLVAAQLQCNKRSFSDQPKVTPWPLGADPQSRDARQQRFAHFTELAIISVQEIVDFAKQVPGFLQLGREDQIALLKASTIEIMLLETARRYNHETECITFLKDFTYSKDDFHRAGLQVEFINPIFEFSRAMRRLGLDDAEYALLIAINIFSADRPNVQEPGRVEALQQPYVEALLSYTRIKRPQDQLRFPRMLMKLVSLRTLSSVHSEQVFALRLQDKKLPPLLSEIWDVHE

[6] = target: Oxysterols receptor LXR-beta (Homo sapiens) (UniProt P55055); assay: LXR agonists, Gal4 luciferase reporter, confirmation, counter-screen for hcDAF-12 agonist project, cell-based, luminescence, HEK293, H. contortus campaign (AID 743027;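 active means mean percent activation of the reporter above a cutoff set as the average over tested compounds plus their standard deviation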); conditions: HEK293 Gal4-LXR tk-luc reporter, 24 h, at 6.8 µM, hits give high values, normalized: DMSO 0%, positive control 100%
[7] = system: Nuclear hormone receptor DAF-12 (Haemonchus contortus); assay: H. contortus DAF-12 receptor agonists, confirmation, cell-based, luminescence, HEK293, lit1-tk-luc, triplicate (AID 743032;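 active means mean activation across triplicate tests above the threshold derived from the earlier primary screen, cut at about 5.5% in these data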;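 further: 0% = DMSO only wells and 100% = 3 µM Δ7-dafachronic acid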); conditions: HEK293 hcDAF-12 lit1-tk-luc reporter, at 6.8 µM, hits give high values, % of Δ7-dafachronic acid response
[8] = growth loss of phage-infected E. coli expressing H. pylori AddAB, confirmation, AddAB inhibitor project, absorbance, E. coli V3065, T4 phage, triplicate (AID 488942;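 active means mean inhibition above a set limit taken from the earlier primary screen, cut at about 13% in these data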;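 further: higher means less bacterial growth since AddAB block lets phage replicate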); conditions: OD, at 11.9 µM, hits give high values, T4 phage with gene 2 nonsense mutations
[9] = growth loss of RecBCD+ E. coli with mutant T4 phage, counter-screen for AddAB inhibitor project, absorbance, V66 E. coli (AID 488955;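 active means mean inhibition above the mean of solvent-only control wells plus 3 SD, cut at about 4% in these data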;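 further: optical density read after an 18 h incubation at 37 °C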); conditions: OD growth, at 11.9 µM, hits give high values
[10] = bacterial viability inhibition counter-screen, confirmation, counter-screen for AddAB inhibitor project, absorbance (AID 488956; in the data active means inhibition above about 25%); conditions: absorbance (AddAB counterscreen), at 11.9 µM, hits give high values

For `COc1ccc(/C=N/Nc2nc3ccccc3c(=O)[nH]2)cc1`, the activation (% of control) [1] was 169% (active), the activation (% of control) [2] was 119% and the activation (% of control) [3] was 102%.

In the case of `COc1ccc(C2Nc3ccccc3C(=O)N2c2ccc(Cl)cc2)cc1Cn1cc([N+](=O)[O-])cn1` (stereo not given), the activation (% of control) [1] is reported as 151% (active), the activation (% of control) [2] is reported as 112% and the activation (% of control) [3] is reported as 120% (active). For the same compound, the activation [4] was 10.6% (active) and the activation [5] was 0.5%.

With `O=C(Nc1ccc2c(c1)CCC2)c1ccc(Br)s1` the activation (% of control) [1] was 236% (active), the activation (% of control) [2] was 137% (active) and the activation (% of control) [3] was 114% (active). For the same compound, the activation [6] was 2.03%, the activation [7] was 7.91% (active) and the activation [4] was 24.6% (active). The activation [5] was 1.14%.

For `CCNc1nc(-c2cc3ccccc3o2)cs1`, the activation (% of control) [1] was 131% (active), the activation (% of control) [2] was 121% and the activation (% of control) [3] was 103%. The activation [6] was 2.08% and the activation [7] was 8.18% (active).

For `CCn1c(/C=C/c2ccc([N+](=O)[O-])o2)nc2ccccc2c1=O`, the activation (% of control) [1] was 125%, the activation (% of control) [2] was 156% (active) and the activation (% of control) [3] was 102%. For the same compound, the inhibition [8] was 92.8% (active), the inhibition [9] was 12.8% (active) and the inhibition [10] was 42.1% (active).

For `Cc1cc(C)c2nc(NC(=O)C3CCCO3)sc2c1` (stereo not given), the activation (% of control) [1] was 209% (active), the activation (% of control) [2] was 138% (active) and the activation (% of control) [3] was 195% (active). The activation [6] was 1.55% and the activation [7] was 6.1% (active).

For `CC(=O)Nc1cccc(-c2csc(Nc3cccc(C)n3)n2)c1`, the activation (% of control) [1] was 241% (active), the activation (% of control) [2] was 144% (active) and the activation (% of control) [3] was 106%. For the same compound, the activation [6] was 1.08%, the activation [7] was 3.26% and the activation [4] was 19% (active). For the same compound, the activation [5] was 1.17%.

For `Cc1ccc(NC(=O)Nc2ccccc2)c(Br)c1`, the activation (% of control) [1] was 171% (active), the activation (% of control) [2] was 124% and the activation (% of control) [3] was 89.8%.

For `Nc1ncc(-c2cc3ccccc3oc2=O)s1`, the activation (% of control) [1] was 184% (active), the activation (% of control) [2] was 124% and the activation (% of control) [3] was 110%.

For `COc1ccc(-n2nnnc2-c2nc3ccccc3s2)cc1`, the activation (% of control) [1] was 214% (active), the activation (% of control) [2] was 117% and the activation (% of control) [3] was 111% (active). The activation [6] was 1.88% and the activation [7] was 12.8% (active).

In the case of `CCOC(=O)/C(C#N)=C/c1ccc(N2CCCCC2)cc1`, the activation (% of control) [1] is reported as 155% (active), the activation (% of control) [2] is reported as 140% (active) and the activation (% of control) [3] is reported as 108%.

With `CN(c1ccc(C(=O)NCCC2=CCCCC2)cc1)S(C)(=O)=O` the activation (% of control) [1] was 177% (active), the activation (% of control) [2] was 124% and the activation (% of control) [3] was 121% (active).

For `Cc1nn(-c2ccc([N+](=O)[O-])cc2)c(N)c1-c1ccccc1`, the activation (% of control) [1] was 207% (active), the activation (% of control) [2] was 145% (active) and the activation (% of control) [3] was 126% (active). The activation [4] was 16.4% (active) and the activation [5] was 0.83%.
